Our source for the outcome and AC50 values is PubChem BioAssay (EPA / NIEHS).

Assay [1] concerns the target Cellular tumor antigen p53 (Homo sapiens) (UniProt P04637). In words: TOX21_p53_BLA_p2_ratio: Tox21 HCT-116 p53 Agonism Beta-lactamase Assay, Ratio, Phase 2 (AID 2283592). Summed up:
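DMSO-normalized, positive-direction endpoint derived from the 460 nm/530 nm FRET ratio in HCT116 p53 beta-lactamase reporter cells exposed 16 h at 37C and loaded with CCF4-AM for 2 h.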

The target is the same in assay [2]. In words: TOX21_p53_BLA_p3_ratio: Tox21 HCT-116 p53 Agonism Beta-lactamase Assay, Ratio, Phase 3 (AID 2283596). The method, boiled down:
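Cells were seeded at 4000/well, rested 5 h at 37C, then dosed with DMSO compound solutions (217-fold dilution) for 16 h. CCF4-AM substrate was loaded for 2 h at room temperature, and the 460/530 nm emission ratio was fitted for gain of signal versus DMSO.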

Assay [3] in a line: TOX21_p53_BLA_p4_viability: Viability Assessment in the Tox21 HCT-116 p53 Agonism Beta-lactamase Assay, Phase 4 (AID 2283597).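 Note: hits lower the luminescence signal meaning cytotoxicity.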 The method, boiled down:
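In this multiplexed secondary endpoint, HCT116 cells (4000 per well, compound at 5 h, 16 h treatment) received CellTiter-Glo after the beta-lactamase read. Luminescence after 30 min RT reflects ATP, and falling signal marks cytotoxicity.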

Assay [4] deals with Cellular tumor antigen p53 (Homo sapiens) (UniProt P04637). In words: TOX21_p53_BLA_p5_ratio: Tox21 HCT-116 p53 Agonism Beta-lactamase Assay, Ratio, Phase 5 (AID 2283599). Summed up:
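HCT-116 cells carrying a p53-inducible beta-lactamase reporter were seeded at 4000 cells/well and dosed after 5 h with compound in DMSO (217-fold dilution). After 16 h at 37C, CCF4-AM substrate was added for 2 h, and the 460/530 nm emission ratio was scored as gain-of-signal versus DMSO.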

A short description of assay [5]: TOX21_p53_BLA_p5_viability: Viability Assessment in the Tox21 HCT-116 p53 Agonism Beta-lactamase Assay, Phase 5 (AID 2283600). The method, boiled down:
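Here cell health was gauged by ATP levels in wells holding 4000 cells, each treated 16 h with DMSO-delivered compounds at 217-fold dilution; reduced luminescence marked toxicity.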

For assay [6], the target named is Cellular tumor antigen p53 (Homo sapiens) (UniProt P04637). Description: TOX21_p53_BLA_p4_ratio: Tox21 HCT-116 p53 Agonism Beta-lactamase Assay, Ratio, Phase 4 (AID 2283601). Summed up:
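HCT116 cells carrying an inducible beta-lactamase reporter were plated at 4000 cells/well, rested 5 h, then exposed to compounds in DMSO (217-fold dilution) for 16 h at 37C. CCF4-AM substrate was loaded 2 h at room temperature; 460/530 nm emission ratio scored gain-of-signal versus DMSO.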

The target of assay [7] is PGR (gene 5241) (UniProt P06401). In words: TOX21_PR_BLA_Followup_Agonist_ratio: Tox21 HEK293 Progesterone Receptor (PR) Agonism Beta-lactamase Follow-Up Assay, Ratio (AID 2283933). The method, boiled down:
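Ratio-based beta-lactamase reporter signal after 16 hr compound treatment of PR-UAS-bla HEK293T cells at 37C. Substrate loading lasted 2 hr at room temperature.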

Assay [8] shares this target. In words: TOX21_PR_BLA_Followup_Antagonist_ratio: Tox21 HEK293 Progesterone Receptor (PR) Antagonism Beta-lactamase Follow-Up Assay, Ratio (AID 2283934).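 Note: PR-UAS-bla HEK293T cells stimulated with 1 nM R5020 agonist for 16 hr.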 The method, boiled down:
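Measured in PR-UAS-bla HEK293T cells co-treated with compound and 1 nM promegestone for 16 hr; beta-lactamase ratio read after 2 h FRET substrate loading, with parallel CellTiter-Glo cytotoxicity.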

The nature of assay [9]: TOX21_PR_BLA_Followup_Agonist_viability: Viability Assessment in the Tox21 HEK293 Progesterone Receptor (PR) Agonism Beta-lactamase Follow-Up Assay (AID 2283935).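 Note: signal loss means lower viability so actives are cytotoxic.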 The method, boiled down:
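Viability is read as CellTiter-Glo luminescence, where loss of signal indicates cytotoxicity. The cells are PR-UAS-bla HEK293T given compounds for 16 hr at 37C and 5% CO2, in the same wells used for the bla readout.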

Assay [10] in a line: TOX21_PR_BLA_Followup_Antagonist_viability: Viability Assessment in the Tox21 HEK293 Progesterone Receptor (PR) Antagonism Beta-lactamase Follow-Up Assay (AID 2283936).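 Note: cells exposed to compound with R5020 agonist for 16 h; hits lower the luminescence signal meaning cytotoxicity.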 The method, boiled down: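 PR-UAS-bla HEK293T cells in medium with 2% charcoal-stripped FBS were treated with compounds plus R5020 for 16 hr at 37C. After the beta-lactamase read, CellTiter-Glo was added to the same wells and luminescence read after 30 min at room temperature.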

Assay [11] addresses PGR (gene 5241) (UniProt P06401). Description: TOX21_PR_LUC_Followup_Agonist: Tox21 HEK293 Progesterone Receptor (PR) Agonism Luciferase Follow-Up Assay (AID 2283937; active = hit-call score of the fitted dose curve at least 0.9, where 1 is the maximum; inactive = score below 0.9). The method, boiled down:
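In HEK293 cells stably expressing PR-A with a luciferase reporter, compounds were incubated 16 h at 37C, and induced luminescence was quantified with ONE-Glo, multiplexed with cell viability.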

For assay [12] the target is unchanged. Description: TOX21_PR_LUC_Followup_Antagonist: Tox21 HEK293 Progesterone Receptor (PR) Antagonism Luciferase Follow-Up Assay (AID 2283938).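 Note: curve fitted upward as signal gain over DMSO baseline despite antagonist label.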 Summed up:
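Luciferase reporter in HEK293-PR-A-luc cells: 16 h compound treatment at 37C, ONE-Glo luminescence detection, DMSO as negative control and baseline.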

The nature of assay [13]: TOX21_PR_LUC_Followup_Antagonist_viability: Viability Assessment in the Tox21 HEK293 Progesterone Receptor (PR) Antagonism Luciferase Follow-Up Assay (AID 2283940). Summed up: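 Loss of CellTiter-Glo ATP signal indicates cytotoxicity in HEK293-PR-A-luc cells grown in 10% charcoal-stripped FBS medium, seeded 3,000 per well and incubated 16 h with compound at 37C.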
The nature of assay [14]: TOX21_PR_LUC_Followup_Agonist_viability: Viability Assessment in the Tox21 HEK293 Progesterone Receptor (PR) Agonism Luciferase Follow-Up Assay (AID 2283941).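 Note: loss of signal means cytotoxicity so actives lower viability.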 Summed up:
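Seeding: HEK293-PR-A-luc, 3,000 cells/well, 5 h at 37C. Treatment: compound in DMSO, 16 h, 37C. Read: CellTiter-Glo ATP luminescence, signal loss taken as lower viability.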

Assay [15] addresses Retinoic acid receptor RXR-alpha (Homo sapiens) (UniProt P19793). Description: TOX21_TR_RXR_BLA_Agonist_Followup_ratio: Tox21 Thyroid Hormone Receptor beta Retinoid X Receptor alpha (RXRa) Agonism Beta-lactamase (BLA) Follow-Up Assay, Ratio (AID 2283968). Summed up:
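Agonism is scored as an increase in the 460:530 nm beta-lactamase substrate ratio over DMSO in RXRa-UAS-bla HEK293T cells exposed for 16 h to 11 compound concentrations.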

Assay [16] can be described thus: TOX21_TR_RXR_BLA_Agonist_Followup_viability: Viability Assessment in the Tox21 Thyroid Hormone Receptor beta Retinoid X Receptor alpha (RXRa) Agonism Beta-lactamase (BLA) Follow-Up Assay (AID 2283970). The method, boiled down:
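Luminescent ATP read (CellTiter-Glo) after 16h exposure of RXRa-UAS-bla HEK293T cells at 37C/5% CO2. Activity normalized to DMSO; signal loss scored as reduced viability.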

Assay [17] in a line: UKN5_HCS_SBAD2_neurite_outgrowth: University of Konstanz (UKN) Leist Lab Neurite Outgrowth Assay in human iPSC-derived immature Dorsal Root Ganglia Neurons (UKN5) (AID 2284070; active = hit-call score of the fitted dose curve at least 0.9, where 1 is the maximum; inactive = score below 0.9). To be noted: actives raise or lower the signal. The method, boiled down: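 Neurite outgrowth is quantified as calcein-AM-labelled neurite area in human iPSC-derived peripheral neurons treated for 24 h, starting 1 h after plating in medium with CHIR99021 (1.5 uM), SU5402 (5 uM) and DAPT (5 uM).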

A short description of assay [18]: UKN2_HCS_IMR90_neural_migration: University of Konstanz (UKN) Leist Lab Neural Crest Cell Migration Assay in human induced IMR90 Pluripotent Stem Cells (UKN2) (AID 2284204; active = hit-call score of the fitted dose curve at least 0.9, where 1 is the maximum; inactive = score below 0.9). As to conditions: actives raise or lower the signal. Summed up:
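Using a 96-well stopper format with PLO/laminin/fibronectin coating, neural crest cells from iPSC migrate in cytokine-supplemented N2-S medium; after 24 h, chemicals are applied for a further 24 h, then cells are imaged after dye staining.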

A short description of assay [19]: UKN4_HCS_LUHMES_cell_viability: Viability Assessment in the University of Konstanz (UKN) Leist Lab Neurite Outgrowth Assay in human LUHMES cells (UKN4) (AID 2284232; active = hit-call score of the fitted dose curve at least 0.9, where 1 is the maximum; inactive = score below 0.9). The method, boiled down: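 Measured in replated, 2-day-differentiated LUHMES cells treated 24 h; stained 30 min with H-33342 and calcein-AM before high-content imaging.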
Assay [20] can be described thus: UKN2_HCS_IMR90_cell_viability: Viability Assessment in the University of Konstanz (UKN) Leist Lab Neural Crest Cell Migration Assay in human induced IMR90 Pluripotent Stem Cells (UKN2) (AID 2284233; active = hit-call score of the fitted dose curve at least 0.9, where 1 is the maximum; inactive = score below 0.9;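 note: viability of neural crest cells differentiated from IMR90 iPSC measured by calcein-AM fluorescence imaging; cells exposed to compound for 24 h after a 24 h migration phase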). The method, boiled down:
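cMINC format, iPSC-derived neural crest (IMR90); 24 h migration (EGF/FGF, N2-S), then 24 h toxicant. Calcein-AM/H-33342 stain 30 min; fluorescence intensity by HCS; DMSO-normalised, bidirectional fitting.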

Records with an inconclusive call do not appear. Active and inactive are the calls of the source. Rule for the calls, unless noted: active = hit-call score of the fitted dose curve at least 0.9, where 1 is the maximum; inconclusive = response in the unintended direction; inactive = score below 0.9.

Sequence of Cellular tumor antigen p53 (Homo sapiens) (P04637 whole entry, looked up): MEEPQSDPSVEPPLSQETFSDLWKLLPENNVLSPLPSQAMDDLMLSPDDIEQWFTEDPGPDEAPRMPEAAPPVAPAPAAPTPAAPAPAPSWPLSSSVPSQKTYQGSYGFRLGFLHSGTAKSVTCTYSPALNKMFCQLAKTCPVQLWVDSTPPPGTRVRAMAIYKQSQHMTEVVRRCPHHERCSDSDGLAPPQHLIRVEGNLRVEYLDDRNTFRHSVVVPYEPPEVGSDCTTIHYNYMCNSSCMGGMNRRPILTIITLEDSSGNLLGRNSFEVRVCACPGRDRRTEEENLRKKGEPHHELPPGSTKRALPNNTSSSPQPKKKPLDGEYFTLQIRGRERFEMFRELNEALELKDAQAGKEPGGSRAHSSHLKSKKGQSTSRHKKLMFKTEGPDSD
Sequence of PGR (gene 5241) (P06401 whole entry, looked up): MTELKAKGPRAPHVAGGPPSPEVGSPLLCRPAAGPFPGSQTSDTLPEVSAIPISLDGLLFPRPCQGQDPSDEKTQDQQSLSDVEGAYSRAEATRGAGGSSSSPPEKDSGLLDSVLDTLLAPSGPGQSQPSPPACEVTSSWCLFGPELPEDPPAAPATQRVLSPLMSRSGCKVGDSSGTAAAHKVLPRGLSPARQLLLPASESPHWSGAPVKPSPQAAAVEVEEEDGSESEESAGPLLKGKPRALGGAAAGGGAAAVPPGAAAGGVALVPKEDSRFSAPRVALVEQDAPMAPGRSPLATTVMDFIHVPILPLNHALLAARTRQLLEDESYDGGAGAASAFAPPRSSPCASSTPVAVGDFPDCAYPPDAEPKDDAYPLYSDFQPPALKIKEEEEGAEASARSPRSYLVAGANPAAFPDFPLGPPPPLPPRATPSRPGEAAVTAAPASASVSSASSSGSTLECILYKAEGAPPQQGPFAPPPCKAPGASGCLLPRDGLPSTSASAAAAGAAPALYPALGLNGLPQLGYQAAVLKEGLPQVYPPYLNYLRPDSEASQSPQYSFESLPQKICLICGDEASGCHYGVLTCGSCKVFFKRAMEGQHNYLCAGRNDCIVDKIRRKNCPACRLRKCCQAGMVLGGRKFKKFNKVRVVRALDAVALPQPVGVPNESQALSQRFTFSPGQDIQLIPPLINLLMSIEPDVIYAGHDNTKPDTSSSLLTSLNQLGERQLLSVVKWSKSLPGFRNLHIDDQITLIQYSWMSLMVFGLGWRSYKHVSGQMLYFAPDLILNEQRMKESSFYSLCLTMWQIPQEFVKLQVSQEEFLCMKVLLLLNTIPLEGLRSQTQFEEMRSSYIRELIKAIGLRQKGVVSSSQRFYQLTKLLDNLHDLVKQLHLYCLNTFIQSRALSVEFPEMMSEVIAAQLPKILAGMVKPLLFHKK
Sequence of Retinoic acid receptor RXR-alpha (Homo sapiens) (P19793 whole entry, looked up): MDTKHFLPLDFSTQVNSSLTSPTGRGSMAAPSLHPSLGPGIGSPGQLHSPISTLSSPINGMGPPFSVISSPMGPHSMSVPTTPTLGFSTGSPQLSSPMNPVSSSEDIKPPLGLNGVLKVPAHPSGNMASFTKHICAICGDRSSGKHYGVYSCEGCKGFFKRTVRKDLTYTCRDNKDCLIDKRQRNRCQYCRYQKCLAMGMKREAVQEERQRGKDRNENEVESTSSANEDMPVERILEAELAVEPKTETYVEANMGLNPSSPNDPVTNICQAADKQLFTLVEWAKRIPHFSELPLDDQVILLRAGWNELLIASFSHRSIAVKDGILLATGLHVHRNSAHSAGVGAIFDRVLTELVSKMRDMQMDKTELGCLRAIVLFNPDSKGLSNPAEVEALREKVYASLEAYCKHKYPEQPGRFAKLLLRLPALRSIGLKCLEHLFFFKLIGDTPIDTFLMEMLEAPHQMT

As for `C#C[C@]1(O)CC[C@H]2[C@@H]3CCC4=CC(=O)CCC4=C3C=C[C@@]21CC`, the result in assay [1], in [2], in [3], in assay [4], in assay [5] and in [6] was inactive. The result (in the assay with PGR (gene 5241) [8]; in [9]; in assay [10]; with PGR (gene 5241) [12]; in assay [13]; in assay [14]) was inactive. In addition, the AC50 was 0.144 µM (active) with PGR (gene 5241) [7] and 0.00156 µM (active) with PGR (gene 5241) [11].

Turning to `Clc1cccc(N2CCNCC2)c1`, the result in assay [1], in assay [2], in assay [3] and in assay [4] was inactive.

As to `Cn1c(CCCC(=O)O)nc2cc(N(CCCl)CCCl)ccc21`, the AC50 in [1] was 27.1 µM (active); in assay [2] it was 31.3 µM (active); in assay [4], 33.1 µM (active); in [6], 32.4 µM (active). Also, in [3], the molecule was classed as inactive.

With `CCOC(=O)c1ncn2c1CN(C)C(=O)c1c(I)cccc1-2`, the outcome in assay [1], in assay [2], in [3] and in [4] was inactive.

Consider `COc1ccc2c(c1)C13CCCC[C@@H]1C(C2)N(C)CC3` (stereo partly drawn), for which the outcome in assay [1], in assay [2] and in assay [3] was inactive.

As for `CNCC(=O)c1ccc(O)c(O)c1`, the outcome in assay [1], in assay [2], in assay [3] and in [5] was inactive.

`CN1CCCC(=C(c2cccs2)c2cccs2)C1`: the result in assay [1] and in assay [2] was inactive.

For `N[C@@H](Cc1ccc(Oc2cc(I)c(O)c(I)c2)c(I)c1)C(=O)O`, the outcome in assay [1], in [2], in [3], in [4], in assay [15] and in assay [16] was inactive.

Turning to `O=C1NCN(c2ccccc2)C12CCN(CCCOc1ccc(F)cc1)CC2`, the outcome in assay [1], in assay [2], in [3] and in assay [5] was inactive.

As to `Oc1cccc(Cl)c1Cl`, the result in assay [1], in [2], in assay [3], in assay [4], in assay [5] and in [6] was inactive.

Consider `Nc1cc(Cl)ccc1O`, for which the AC50 was 49.9 µM (active) in assay [1], 59.7 µM (active) in assay [2], 62.6 µM (active) in assay [4] and 54.8 µM (active) in assay [6]. For the same molecule, the molecule was called inactive in assay [3] and in assay [5].

As for `CC(=O)Oc1ccc2c3c1O[C@H]1[C@@H](OC(C)=O)C=C[C@H]4[C@@H](C2)N(C)CC[C@@]341`, the outcome in assay [1], in assay [2], in assay [3], in assay [4], in [5] and in [6] was inactive. The outcome in assay [17], in [18], in [19] and in assay [20] was inactive.

One may read the AC50 as the concentration giving half of the maximal activity seen.
